Assay results as given in PubChem BioAssay.
Several values for one entry are separate records, joined by “and”; a condition that tells them apart may be missing. Identical values can stand only once. More than one record can exist for a structure, and the calls need not agree. Activity calls are given as the source filed them.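 The calls were made as follows, unless noted: active = inhibition above 50%, about 3 SD of the validation set; inactive = the rest.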

What was measured:
[1] = AGP1-GFP expression modulators, hit retest, confirmation, cell-based, flow cytometry, S. cerevisiae, cherry picks (AID 2273;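 active = GFP response above 150% of the DMSO level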;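 also: median GFP channel fluorescence over the whole cell population gate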); settings: S. cerevisiae AGP1-GFP strain, 3 h, at 10 µM
[2] = target: Integrin beta-1 (Homo sapiens) + Integrin alpha-4 (Homo sapiens) (UniProt P13612+P05556); experiment: inhibition of HUTS-21 binding to VLA-4, pilot screen, VLA-4 allosteric modulator project, U937 cells, HUTS-21 mAb, flow cytometry, validation set (AID 2674); settings: HUTS-21 LIBS mAb binding, at 6.7 µM, stronger effect = higher value, binding induced by LDV ligand;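 also: antibody binding induced by the VLA-4 ligand LDV present at three times its Kd; 0% = LDV ligand with antibody and no compound and 100% = antibody without LDV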
[3] = superoxide lowering in aged yeast cells, pilot screen, validation compound set (AID 2706;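 active = superoxide response below 65% of plate, a cut near 3 SD across the whole screen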;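 also: yeast exposed to compound for one week at 30 degrees C before staining; 100% = mean of all compound wells on the same plate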); settings: S. cerevisiae aging, superoxide DHE fluorescence; at 10 µM; stronger effect = lower value
[4] = target: Beta-adrenergic receptor kinase 1 (Homo sapiens) (UniProt P25098); experiment: GRK2 binders displacing RNA aptamer, biochemical, validation, human GRK2, bead flow cytometry (AID 488806;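 active = aptamer binding inhibition above 30%, about 3 SD of noise from non-fluorescent compounds; inactive = inhibition at or below 30%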); settings: bead-bound GRK2, FAM-aptamer displacement, at 10 µM, stronger effect = higher value
[5] = target: Beta-2 adrenergic receptor (Homo sapiens) (UniProt P07550); experiment: beta2AR agonists driving receptor internalization, pilot screen, cell-based, FAP fluorogen, flow cytometry, validation set (AID 504459;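 active = percent response above 42, roughly 3 SD of non-fluorescent test compounds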;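 also: agonist-driven loss of surface beta2AR via internalization measured by FAP dye flow cytometry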); settings: Am2.2-beta2AR cells, FAP surface receptor flow cytometry; at 10 µM; stronger effect = higher value
[6] = target: AP-2 complex subunit beta (Homo sapiens) (UniProt P63010); experiment: inhibitors of arrestin peptide binding to AP2, pilot screen, biochemical, validation set, GST-AP2 beads, flow cytometry (AID 504541;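 active = inhibition above 54%, about 3 SD of non-fluorescent compounds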;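 also: AP2 carries R879A mutation and is captured from E. coli lysate; bead-bound FITC arrestin peptide fluorescence measuring arrestin peptide binding to AP2; 0% = DMSO wells and 100% = excess unlabeled arrestin peptide control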); settings: FITC arrestin peptide, at 10 µM, stronger effect = higher value, AP2 beta2 appendage fragment, R879A mutant
[7] = yeast V-ATPase proton transport modulators, S. cerevisiae, pHLuorin, HTS validation (AID 504600; in the data active = response above about 15%;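 also: plate controls were DMSO for no effect and reference compound for full effect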); settings: S. cerevisiae pHLuorin cytosolic pH, at 10 µM, stronger effect = higher value
[8] = tested on: anti-desmoglein-3 scFv antibody binding to human DSG3; experiment: inhibitors of anti-DSG3 scFv binding to DSG3, pilot screen, biochemical, validation compound set, bead-based, flow cytometry (AID 588368;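 active = binding below the plate cutoff, the plate median minus 3 SD, with a reading above zero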;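 also: signal is the median channel fluorescence of bead-bound GFP antibody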); settings: Protein G beads, DSG3-Fc, scFv-GFP binding, at 10 µM, stronger effect = lower value
[9] = inhibitors of fungal efflux pumps CDR1, CDR2, MDR1, pilot screen, validation compound set, multiplex, phenotypic (AID 588506;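 active = efflux inhibition above 0.42, the validation set average plus 4 SD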;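 also: Nile Red retained in cells so higher fluorescence means more efflux inhibition; 0 = negative control wells and 1 = enniatin B 25 µM full block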); settings: S. cerevisiae pump-expressing triplex, Nile Red efflux flow cytometry; at 10 µM; stronger effect = higher value; the pumps come from Candida albicans
[10] = target: ATP-binding cassette sub-family B member 6 (Homo sapiens) (UniProt Q9NP58); experiment: ABCB6 transporter inhibitors, pilot screen, K562-ABCB6 cells, flow cytometry, validation set (AID 588550;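 active = inhibition above the screen-wide mean plus 3 SD, about 51%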;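 also: 0% = DMSO wells and 100% = benzethonium chloride 70 µM positive control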); settings: K562-ABCB6 porphyrin accumulation, 1 h, at 10 µM, stronger effect = higher value
[11] = promoters of myeloid differentiation in arrested cells, primary screen, cell-based, GFP/MAC1 double positive, flow cytometry, validation set (AID 588685;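 active = differentiation response of at least 50%, scaled between solvent and reference control, from cells with both markers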;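 also: compound exposure lasts four days before antibody staining and flow analysis; 0% = DMSO wells and 100% = 5 µM fulvestrant positive control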); settings: ER-HoxA9 marrow cells, stronger effect = higher value, normalized: vehicle 0, fulvestrant 100

Chain of Beta-adrenergic receptor kinase 1 (Homo sapiens) (P25098 whole entry, looked up): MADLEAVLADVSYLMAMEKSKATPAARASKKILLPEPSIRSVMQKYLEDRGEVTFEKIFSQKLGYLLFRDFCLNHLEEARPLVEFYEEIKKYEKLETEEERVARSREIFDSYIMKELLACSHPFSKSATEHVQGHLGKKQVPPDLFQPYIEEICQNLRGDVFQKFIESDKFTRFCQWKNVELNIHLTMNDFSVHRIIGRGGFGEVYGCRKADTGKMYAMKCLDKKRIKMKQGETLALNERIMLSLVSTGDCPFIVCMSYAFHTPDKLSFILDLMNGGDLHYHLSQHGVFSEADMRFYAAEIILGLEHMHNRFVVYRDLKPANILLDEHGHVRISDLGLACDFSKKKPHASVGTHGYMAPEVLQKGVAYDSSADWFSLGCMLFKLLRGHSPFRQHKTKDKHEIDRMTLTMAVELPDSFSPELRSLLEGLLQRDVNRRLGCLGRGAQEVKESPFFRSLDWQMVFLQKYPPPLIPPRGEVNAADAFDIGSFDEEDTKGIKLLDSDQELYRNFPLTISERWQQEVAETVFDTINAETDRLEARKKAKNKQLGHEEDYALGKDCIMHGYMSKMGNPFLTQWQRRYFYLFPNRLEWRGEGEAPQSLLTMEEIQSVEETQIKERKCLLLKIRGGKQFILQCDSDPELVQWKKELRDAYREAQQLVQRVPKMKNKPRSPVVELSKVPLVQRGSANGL
Chain of AP-2 complex subunit beta (Homo sapiens) (P63010 whole entry, looked up, the tested form may be a part, one chain of several): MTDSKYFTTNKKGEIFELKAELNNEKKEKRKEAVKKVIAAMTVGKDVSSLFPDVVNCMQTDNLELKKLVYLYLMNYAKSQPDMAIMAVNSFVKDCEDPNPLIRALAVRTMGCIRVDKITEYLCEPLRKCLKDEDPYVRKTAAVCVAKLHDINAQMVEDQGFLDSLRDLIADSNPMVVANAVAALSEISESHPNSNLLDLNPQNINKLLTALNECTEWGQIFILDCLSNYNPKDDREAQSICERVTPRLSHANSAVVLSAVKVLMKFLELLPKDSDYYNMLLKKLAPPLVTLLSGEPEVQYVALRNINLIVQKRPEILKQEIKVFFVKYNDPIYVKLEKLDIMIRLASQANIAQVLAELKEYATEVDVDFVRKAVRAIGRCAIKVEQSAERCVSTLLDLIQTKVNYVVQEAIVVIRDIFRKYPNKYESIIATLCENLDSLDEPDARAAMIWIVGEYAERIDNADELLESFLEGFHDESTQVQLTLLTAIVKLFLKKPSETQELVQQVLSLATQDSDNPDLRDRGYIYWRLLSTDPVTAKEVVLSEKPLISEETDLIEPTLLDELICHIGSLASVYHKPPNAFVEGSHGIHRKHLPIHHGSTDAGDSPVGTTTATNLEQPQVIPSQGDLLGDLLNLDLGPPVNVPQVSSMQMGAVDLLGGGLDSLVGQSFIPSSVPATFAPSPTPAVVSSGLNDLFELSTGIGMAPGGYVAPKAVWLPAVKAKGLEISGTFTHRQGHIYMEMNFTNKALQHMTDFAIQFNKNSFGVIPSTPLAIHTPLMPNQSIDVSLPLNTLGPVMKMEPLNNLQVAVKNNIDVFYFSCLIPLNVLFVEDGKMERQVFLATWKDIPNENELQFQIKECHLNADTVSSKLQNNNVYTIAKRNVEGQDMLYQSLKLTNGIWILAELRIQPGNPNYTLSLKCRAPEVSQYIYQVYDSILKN
Chain of Integrin beta-1 (Homo sapiens) + Integrin alpha-4 (Homo sapiens) (P05556 whole entry, looked up): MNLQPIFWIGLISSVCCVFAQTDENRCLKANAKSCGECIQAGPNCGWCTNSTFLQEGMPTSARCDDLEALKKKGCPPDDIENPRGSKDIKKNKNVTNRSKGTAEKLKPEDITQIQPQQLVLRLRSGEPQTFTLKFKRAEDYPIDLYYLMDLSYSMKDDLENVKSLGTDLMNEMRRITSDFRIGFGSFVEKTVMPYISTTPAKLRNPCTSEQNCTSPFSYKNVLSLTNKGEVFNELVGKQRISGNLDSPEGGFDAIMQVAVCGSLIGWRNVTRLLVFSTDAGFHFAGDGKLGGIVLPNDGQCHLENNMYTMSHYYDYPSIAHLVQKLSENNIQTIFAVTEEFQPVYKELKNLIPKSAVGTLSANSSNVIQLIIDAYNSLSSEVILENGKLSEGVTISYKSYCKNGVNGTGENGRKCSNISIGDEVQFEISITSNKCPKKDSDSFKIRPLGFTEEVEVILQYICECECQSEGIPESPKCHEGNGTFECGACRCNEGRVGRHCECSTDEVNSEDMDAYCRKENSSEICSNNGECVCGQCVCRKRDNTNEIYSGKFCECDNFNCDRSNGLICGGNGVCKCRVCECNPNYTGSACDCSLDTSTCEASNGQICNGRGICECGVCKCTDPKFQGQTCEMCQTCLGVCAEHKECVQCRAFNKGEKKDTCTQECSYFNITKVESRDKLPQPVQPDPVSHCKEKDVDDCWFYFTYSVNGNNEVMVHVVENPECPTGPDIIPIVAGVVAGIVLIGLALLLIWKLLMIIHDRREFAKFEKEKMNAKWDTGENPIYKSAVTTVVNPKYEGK
Chain of Integrin beta-1 (Homo sapiens) + Integrin alpha-4 (Homo sapiens) (P13612 whole entry, looked up): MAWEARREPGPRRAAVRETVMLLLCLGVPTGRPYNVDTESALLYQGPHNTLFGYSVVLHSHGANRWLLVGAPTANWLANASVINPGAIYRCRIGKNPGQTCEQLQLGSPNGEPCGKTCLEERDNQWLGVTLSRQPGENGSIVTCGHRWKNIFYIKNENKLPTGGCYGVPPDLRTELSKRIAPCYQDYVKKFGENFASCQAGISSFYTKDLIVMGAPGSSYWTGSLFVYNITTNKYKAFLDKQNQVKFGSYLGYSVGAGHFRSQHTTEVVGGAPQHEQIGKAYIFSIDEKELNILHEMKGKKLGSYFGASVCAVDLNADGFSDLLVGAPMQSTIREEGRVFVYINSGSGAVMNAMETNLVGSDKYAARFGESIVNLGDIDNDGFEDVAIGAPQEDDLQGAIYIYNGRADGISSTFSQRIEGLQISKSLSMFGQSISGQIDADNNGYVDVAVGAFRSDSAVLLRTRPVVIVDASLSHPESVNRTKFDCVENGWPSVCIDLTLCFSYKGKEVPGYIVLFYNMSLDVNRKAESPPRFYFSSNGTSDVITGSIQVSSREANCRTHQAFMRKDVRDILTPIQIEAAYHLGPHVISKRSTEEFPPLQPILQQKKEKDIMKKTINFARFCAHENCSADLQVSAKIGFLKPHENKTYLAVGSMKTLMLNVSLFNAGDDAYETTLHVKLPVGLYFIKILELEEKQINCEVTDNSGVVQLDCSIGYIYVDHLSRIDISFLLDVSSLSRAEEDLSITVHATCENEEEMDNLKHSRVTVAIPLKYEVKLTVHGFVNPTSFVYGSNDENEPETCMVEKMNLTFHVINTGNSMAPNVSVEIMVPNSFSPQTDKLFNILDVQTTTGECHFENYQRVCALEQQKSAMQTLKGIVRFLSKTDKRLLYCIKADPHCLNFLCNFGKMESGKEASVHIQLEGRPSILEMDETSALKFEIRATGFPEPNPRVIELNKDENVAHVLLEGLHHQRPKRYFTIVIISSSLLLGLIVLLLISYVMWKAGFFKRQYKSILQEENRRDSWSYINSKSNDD
Chain of Beta-2 adrenergic receptor (Homo sapiens) (P07550 whole entry, looked up): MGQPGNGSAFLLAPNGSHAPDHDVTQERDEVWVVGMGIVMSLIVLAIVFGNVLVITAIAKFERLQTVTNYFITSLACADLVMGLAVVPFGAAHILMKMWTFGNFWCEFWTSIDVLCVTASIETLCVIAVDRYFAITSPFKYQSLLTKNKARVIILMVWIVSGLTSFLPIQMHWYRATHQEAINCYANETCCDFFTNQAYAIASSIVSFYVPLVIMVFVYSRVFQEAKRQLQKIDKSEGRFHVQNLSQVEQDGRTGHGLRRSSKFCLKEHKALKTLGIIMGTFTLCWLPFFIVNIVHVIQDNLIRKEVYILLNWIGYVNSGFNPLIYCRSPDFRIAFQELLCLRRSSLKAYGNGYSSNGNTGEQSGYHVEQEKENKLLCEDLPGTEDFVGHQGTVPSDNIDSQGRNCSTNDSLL
Chain of ATP-binding cassette sub-family B member 6 (Homo sapiens) (Q9NP58 whole entry, looked up): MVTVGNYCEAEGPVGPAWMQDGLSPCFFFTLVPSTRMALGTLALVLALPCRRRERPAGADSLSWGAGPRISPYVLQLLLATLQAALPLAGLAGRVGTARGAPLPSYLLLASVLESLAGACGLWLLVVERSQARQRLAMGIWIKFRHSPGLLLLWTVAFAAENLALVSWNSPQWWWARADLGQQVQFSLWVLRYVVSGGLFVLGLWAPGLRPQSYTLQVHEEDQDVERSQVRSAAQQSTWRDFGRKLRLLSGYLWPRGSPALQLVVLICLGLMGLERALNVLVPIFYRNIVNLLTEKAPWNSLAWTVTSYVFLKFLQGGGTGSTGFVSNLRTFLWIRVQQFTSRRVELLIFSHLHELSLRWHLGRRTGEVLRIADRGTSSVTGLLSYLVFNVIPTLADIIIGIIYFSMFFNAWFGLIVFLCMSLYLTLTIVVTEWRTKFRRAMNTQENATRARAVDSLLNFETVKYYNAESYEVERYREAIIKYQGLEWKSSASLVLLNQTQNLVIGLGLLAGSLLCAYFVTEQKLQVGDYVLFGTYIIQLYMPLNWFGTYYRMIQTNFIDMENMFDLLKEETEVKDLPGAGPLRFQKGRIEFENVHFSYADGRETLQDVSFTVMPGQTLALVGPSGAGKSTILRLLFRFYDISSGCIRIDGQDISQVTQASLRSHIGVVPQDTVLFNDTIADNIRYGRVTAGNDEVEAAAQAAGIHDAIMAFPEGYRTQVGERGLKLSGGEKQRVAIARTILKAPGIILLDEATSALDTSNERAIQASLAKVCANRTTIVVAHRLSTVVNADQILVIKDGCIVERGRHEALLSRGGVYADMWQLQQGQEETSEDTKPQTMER

COc1cccc(/C=C/C(=O)c2c(O)cc(C)oc2=O)c1O
inactive: GFP response, % of DMSO [1] 94.1% | inhibition [2] -3.16% | superoxide response (% of plate) [3] 80.7% | aptamer binding inhibition [4] 3% | response [5] 17.4% | inhibition [6] 10.4% | response [7] 2.77% | binding (% of control) [8] 104% | efflux inhibition (fraction of control) [9] 0.19 | inhibition [10] -4% | differentiation response [11] 5.6%

C[n+]1ccccc1/C=N/O
inactive: GFP response, % of DMSO [1] 98% | inhibition [2] 15.2% and -21.2% | superoxide response (% of plate) [3] 102% and 95% | aptamer binding inhibition [4] 2% and 0% | response [5] 5.73% and -2.86% | inhibition [6] -7.09% and 7.17% | response [7] -0.64% and -1.12% | binding (% of control) [8] 104% and 95.1% | efflux inhibition (fraction of control) [9] -0.2 and -0.47 | inhibition [10] 9% and 0% | differentiation response [11] 0.82% and 2.74%

C[C@]12C[C@H](O)[C@H]3[C@@H](CCC4=CC(=O)CC[C@@]43C)[C@@H]1CC[C@@H]2C(=O)CO
inactive: GFP response, % of DMSO [1] 96.4% | inhibition [2] 31.7% | superoxide response (% of plate) [3] 103% | aptamer binding inhibition [4] 4% | response [5] 4.9% | inhibition [6] -0.36% | response [7] 6.31% | binding (% of control) [8] 104% | efflux inhibition (fraction of control) [9] -0.56 | inhibition [10] 12% | differentiation response [11] 4.91%

C1COC(NC(C2CC2)C2CC2)=N1
inactive: GFP response, % of DMSO [1] 105% | inhibition [2] 17.1% | superoxide response (% of plate) [3] 96.6% | aptamer binding inhibition [4] 3% | response [5] 3.85% | inhibition [6] 11.9% | response [7] 9.25% | binding (% of control) [8] 98.3% | efflux inhibition (fraction of control) [9] 0.23 | inhibition [10] 6% | differentiation response [11] 0.82%

C[C@]12CCC(=O)C=C1[C@H](O)C[C@@H]1[C@@H]2[C@@H](O)C[C@@]2(C)[C@H]1CC[C@]2(O)C(=O)CO
inactive: GFP response, % of DMSO [1] 98.9% | inhibition [2] -10.5% | superoxide response (% of plate) [3] 98.9% | aptamer binding inhibition [4] 2% | response [5] 6.38% | inhibition [6] -21.5% | response [7] 1.8% | binding (% of control) [8] 104% | efflux inhibition (fraction of control) [9] -0.05 | inhibition [10] 3% | differentiation response [11] 5.67%

Cn1c(=O)c(C(=O)NCCO)c(O)c2ccccc21
inactive: GFP response, % of DMSO [1] 98.3% | inhibition [2] 15.9% | superoxide response (% of plate) [3] 104% | aptamer binding inhibition [4] 6% | response [5] -29.6% | inhibition [6] 6.89% | response [7] 2.23% | binding (% of control) [8] 103% | efflux inhibition (fraction of control) [9] 0 | inhibition [10] 1% | differentiation response [11] -5.97%

CS(=O)(=O)Nc1cccc(C(=O)CC2(O)C(=O)Nc3ccc(Br)cc32)c1 (configuration not stated)
inactive: GFP response, % of DMSO [1] 101% | inhibition [2] -10.8% | superoxide response (% of plate) [3] 112% | aptamer binding inhibition [4] 4% | response [5] -1.29% | inhibition [6] 50% | response [7] -8.12% | binding (% of control) [8] 101% | efflux inhibition (fraction of control) [9] 0.08 | inhibition [10] 7% | differentiation response [11] 5.13%

CN(C)CCCN1c2ccccc2Sc2ccc(Cl)cc21
inactive: GFP response, % of DMSO [1] 94.3% | inhibition [2] 7.43% and 1.61% | superoxide response (% of plate) [3] 98.3% and 93.3% | aptamer binding inhibition [4] -6% and -20% | response [5] 17.4% and 15.9% | inhibition [6] -3.39% and -5.93% | response [7] 10.8% and 0.91% | binding (% of control) [8] 107% and 114% | inhibition [10] 10% and 13% | differentiation response [11] -7.37% and 5.73%
-0.17 (inactive) and 0.55 (active): efflux inhibition (fraction of control) [9]

C[C@]12CCC(=O)C=C1CC[C@@H]1[C@@H]2[C@@H](O)C[C@@]2(C)[C@H]1CC[C@]2(O)C(=O)COC(=O)CCC(=O)O
inactive: GFP response, % of DMSO [1] 98.9% and 99.3% | inhibition [2] -9.57% | superoxide response (% of plate) [3] 98.2% | aptamer binding inhibition [4] 0% | inhibition [6] -8.58% | response [7] 10.6% | binding (% of control) [8] 99.5% | efflux inhibition (fraction of control) [9] -0.16 | inhibition [10] 10% | differentiation response [11] -26%

C[C@]12CC[C@H]3[C@@H](CCC4=CC(=O)CC[C@@]43C)[C@@H]1CC[C@@H]2C(=O)CO
inactive: GFP response, % of DMSO [1] 92.6% | inhibition [2] -13.9% | superoxide response (% of plate) [3] 104% | aptamer binding inhibition [4] -4% | response [5] -2.3% | inhibition [6] 11.7% | response [7] -4.52% | binding (% of control) [8] 111% | efflux inhibition (fraction of control) [9] -0.02 | inhibition [10] 7% | differentiation response [11] 14.7%

C[C@H]1C[C@@H]2[C@H]([C@@H](O)C[C@@]3(C)[C@H]2CC[C@]3(O)C(=O)CO)[C@@]2(C)C=CC(=O)C=C12
inactive: GFP response, % of DMSO [1] 96% | inhibition [2] 10.3% | superoxide response (% of plate) [3] 88.9% | aptamer binding inhibition [4] 7% | response [5] 1.51% | inhibition [6] 2.63% | response [7] 0.24% | binding (% of control) [8] 99.2% | efflux inhibition (fraction of control) [9] -0.38 | inhibition [10] 13% | differentiation response [11] 0%

CC(=O)[C@@]1(O)CC[C@H]2[C@@H]3CCC4=CC(=O)CC[C@]4(C)[C@H]3[C@@H](O)C[C@@]21C
inactive: GFP response, % of DMSO [1] 103% | inhibition [2] 12.8% | superoxide response (% of plate) [3] 89.3% | aptamer binding inhibition [4] 1% | inhibition [6] -12.8% | response [7] 4.15% | binding (% of control) [8] 100% | efflux inhibition (fraction of control) [9] -0.2 | inhibition [10] 10% | differentiation response [11] -3.43%

CC(=O)CSc1ncnc2c1cnn2-c1ccccc1
inactive: GFP response, % of DMSO [1] 92.6% | inhibition [2] 10.3% | superoxide response (% of plate) [3] 85.6% | aptamer binding inhibition [4] 1% | response [5] 6.9% | inhibition [6] 14.5% | response [7] -1.56% | binding (% of control) [8] 105% | efflux inhibition (fraction of control) [9] 0.09 | inhibition [10] 7% | differentiation response [11] 6.55%

O=[N+]([O-])c1cccc2cn[nH]c12
inactive: GFP response, % of DMSO [1] 105% | inhibition [2] -13.9% | superoxide response (% of plate) [3] 117% | aptamer binding inhibition [4] 0% | response [5] -10.1% | inhibition [6] 49.7% | response [7] -6.22% | binding (% of control) [8] 93.6% | efflux inhibition (fraction of control) [9] 0.3 | inhibition [10] 0% | differentiation response [11] 3.28%
